Bioassay records deposited in PubChem BioAssay by National Center for Advancing Translational Sciences (NCATS).
This is a sample that favours compounds with a hit; in the whole collection about 10% have one here.
KB-3-1 tox – kills parental KB-3-1 adenocarcinoma cells. 400,000 tested, 1.4% active. AID 1347075. Potency, µM (titrated, usually from 46.1 µM), most hits filed as cytotoxic. KB-3-1 viability, CellTiter-Glo ATP luminescence, 72 h; further: on the % scale 0 is the no-effect control and ±100 the full control effect; nearly all actives have a fitted effect of over 60% in size
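Cytotoxicity measured as CellTiter-Glo luminescence after 72 h at 37 C. Compound titrations were pinned onto drug-naive KB-3-1 parental adenocarcinoma cells grown in DMEM with 10% FBS, and normalized data fitted to concentration-response curves.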
MCF10A rerep – inducers of DNA re-replication in MCF 10A breast cells; MCF 10A DNA re-replication, Hoechst nuclear intensity, 48 h; Potency, µM (doses to about 46.1 µM), without a hit: at the highest dose activity, positive = re-replication, actives largely listed as activators; 350,000 tested, 2.9% active; further: % of control where 0% means no effect; nearly all actives have a fitted effect of over 50% in size
RORg inh – ROR gamma (mouse) transcription inhibition | Potency, µM (series often up to 53.6 µM), without a hit: top-dose activity change, negative = inhibition, usual class: inhibitors | 310,000 tested, 5.4% active | AID 2551 | P51450 | Drosophila S2 Gal4-RORgamma UAS-luciferase reporter, 20 h; further: on the % scale 0 is the no-effect control and ±100 the full control effect; nearly all actives have a fitted effect of over 60% in size
Target sequence (P51450 whole entry, looked up, the tested form may be a part): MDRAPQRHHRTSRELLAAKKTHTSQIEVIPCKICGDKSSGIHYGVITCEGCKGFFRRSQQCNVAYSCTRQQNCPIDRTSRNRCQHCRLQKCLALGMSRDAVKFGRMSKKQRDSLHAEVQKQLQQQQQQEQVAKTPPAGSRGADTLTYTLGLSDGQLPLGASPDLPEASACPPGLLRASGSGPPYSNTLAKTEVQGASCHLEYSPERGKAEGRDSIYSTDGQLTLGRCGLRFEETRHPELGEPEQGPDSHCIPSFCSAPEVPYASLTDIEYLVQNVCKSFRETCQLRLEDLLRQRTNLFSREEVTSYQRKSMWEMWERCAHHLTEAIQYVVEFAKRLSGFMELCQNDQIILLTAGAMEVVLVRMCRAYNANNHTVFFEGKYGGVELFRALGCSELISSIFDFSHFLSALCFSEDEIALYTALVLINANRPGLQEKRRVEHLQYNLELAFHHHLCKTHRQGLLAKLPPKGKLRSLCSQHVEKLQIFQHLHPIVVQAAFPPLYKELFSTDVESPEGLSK
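Schneider cells (Drosophila), stable Gal4 DBD–ROR gamma + UAS-luc; 1 hr cmpd preincubation; Cu2+ induction 700 uM final; 20 hr ambient; luminescence.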
SW480 rereplic – inducers of DNA re-replication in SW480 colon cancer cells | SW480 DNA re-replication, Hoechst DNA content imaging, 48 h | 340,000 tested, 1.8% active | Potency, µM (top dose mostly 46.1 µM), for inactives: top-dose re-replication activation, hits mostly activators; further: % of control where 0% means no effect; nearly all actives have a fitted effect of over 55% in size
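Per well, 250 cells were exposed to pinned compound for 48 hr. Nuclear DNA was visualised with Hoechst (40 min, 37 C) and total object intensity recorded by fluorescence scanning.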
KB-V1 cytotox – KB-V1 MDR subline cytotoxicity. KB-V1 MDR cells viability, CellTiter-Glo, 72 h. Potency, µM (series often up to 46.1 µM), most hits filed as cytotoxic. 400,000 tested, 3.4% active. AID 1347076; further: on the % scale 0 is the no-effect control and ±100 the full control effect; nearly all actives have a fitted effect of over 60% in size
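Luminescent ATP read-out (CellTiter-Glo, 10 min) measures survival of drug-selected KB-V1 MDR cells after 72 h, 37 degrees C compound exposure. Medium: phenol-red-free DMEM, 10% FBS. Values from fitted concentration-response curves.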
Gal4-VP16 FLuc – inhibits Gal4-VP16 luciferase reporter, ROR gamma counter-screen | Drosophila S2 Gal4-VP16 UAS-luciferase, luminescence, 20 h | Potency, µM (series often up to 53.6 µM), for inactives: top-dose activity, negative = inhibition, actives largely listed as inhibitors | 310,000 tested, 3.5% active;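 further: Gal4-VP16 expression switched on by copper sulfate through the metallothionein promoter; on the % scale 0 is the no-effect control and ±100 the full control effect; nearly all actives have a fitted effect of over 50% in size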
The depositor's hits bear a star; i = inactive; ? = inconclusive; / = not tested or not shown; [ ] = another dose, or the depositor's remark. The call rests on the fitted dose curve; in most records, active means well fitted curve in the direction sought with a large enough effect; inconclusive means small, poorly fitted or top-dose-only effect, or another doubt; inactive means no such curve, though single readings can be large; an effect the other way counts as inactive or inconclusive. Potency means the concentration at half of the fitted maximal effect.

SMILES | KB-3-1 tox | MCF10A rerep | RORg inh | SW480 rereplic | KB-V1 cytotox | Gal4-VP16 FLuc
CCOC(=O)c1[nH]nc(-c2cc(CC)c(O)cc2O)c1-c1cscn1 | ? | 19% | ? | 17% | ? | 13µM*
C=C(C)CNC(=S)Nc1nc2c(cc1C(=O)OCC)CCCC2 | i | 1% | 5µM* | -13% | i | 10µM*
COc1cc(N2C(=O)C=CC2=O)c(OC)cc1Cl | ? | 5.8µM* | 5.6µM* | ? | ? | 4.5µM*
N#Cc1c(C(F)(F)F)cc(-c2ccc(Cl)c(Cl)c2)nc1SCCN1CCOCC1 | i | 4.1µM* | -12% | 16% | ? | -3%
O=C(O)c1cc(N/N=C/c2ccc(N3CCOCC3)cc2)ccc1Cl | i | 0% | 7.1µM* | ? | i | ?
Cc1ccc(C(=O)OCC(=O)NC(=O)NCc2ccccc2)cc1C | i | 10µM* | / | 4% | i | /
COc1ccc(C)cc1NC(=O)N(Cc1ccc(C)o1)C1CCN(C(C)=O)CC1 | i | / | / | / | i | /
Cc1nc2c(ccc3nc(NC(=O)c4ccc5c(c4)OCCO5)sc32)s1 | i | 2.3µM* | 0.2µM* | ? | i | 0.089µM*
CN(C)c1ncc2nc(-c3ccccc3)c(=O)n(C[C@H]3CCCO3)c2n1 | / | / | -17% | / | / | -5%
O=C(OCc1ccco1)c1ccc2c(c1)N(Cc1cccc(F)c1)C(=O)c1ccccc1S2 | i | / | / | / | ? | /
COC(=O)CC1C(=O)NCCN1C(=O)CSc1nc2ccccc2o1 (stereo not drawn) | i | 0% | 25% | -4% | i | 2%
CCN(CC)C(=O)c1ccc2c3c(cccc13)C(=O)N(CCc1ccc(OC)c(OC)c1)C2=O | ? | ? | 33% | 110% | 7.3µM* | -6%
O=C(Nc1cccc(Br)c1)c1ccc(CN2CCc3ccccc3C2)cc1 | ? | 26µM* | ? | 18µM* | ? | 19%
Cn1c(=O)n(-c2ccc(Br)cc2F)c(=O)c2sc3ccccc3c21 | i | / | / | / | i | /
S=c1c2c(nc3nc[nH]n13)CCC2 | i | 1% | ? | ? | i | 0.89µM*
CCOc1nc(-c2ccccc2)ccc1-c1noc(COC)n1 | i | 24% | 20% | ? | 23µM* | -2%
COc1cccc(CNC(=O)C2CCCN(S(C)(=O)=O)C2)c1 (stereo not drawn) | i | 21µM* | -30% | 2% | i | -5%
Cc1cccc(/N=C/c2sc3ccccc3c2O)n1 | i | -4% | -33% | -3% | i | -18%
CCc1ccccc1N(c1nc(-c2ccc(OC)c(OC)c2)no1)c1nc(-c2ccc(OC)c(OC)c2)no1 | i | / | / | / | i | /
O=C(Nc1nccs1)c1ccccc1Br | i | 2% | -15% | -9% | i | -3%
C/C(CC(=O)NCc1ccccc1)=N\NC(N)=S | i | -9% | 10µM* | -7% | i | -2%[10 µM]
Cc1cccc2c(C(O)c3c[nH]c4c(C)cccc34)c[nH]c12 | i | / | / | / | i | /
O=C(Nc1ccccn1)c1ccc([N+](=O)[O-])o1 | ? | 9.2µM* | ? | ? | ? | ?
Cc1ccc(N/N=C(\Cc2nc3ccccc3[nH]2)c2ccccc2)cc1 | 1.2µM* | ? | ? | 1.8µM* | 3.7µM* | ?
CCc1ccc(OCC(O)CN2CCC(CN3C(=O)c4cccc5cccc(c45)C3=O)CC2)cc1 (stereo not drawn) | 23µM* | -11% | -21% | -1% | ? | -14%
Cc1cc2c(cc1C)NC(c1c(C)n(C)n(-c3ccccc3)c1=O)C1=C(CC(C)(C)CC1=O)N2 (stereo not drawn) | i | 11µM* | 13µM* | -3% | i | -29%
Cc1ccc(C2(C)NC(=O)N(CC(=O)NCCC3=CCCCC3)C2=O)cc1 (stereo not drawn) | i | -5% | 27% | -1%[9.22 µM] | i | -14%
COc1cccc(OCC(=O)Nc2nnc3n2CCS3)c1 | i | / | / | / | i | /
Cc1ccsc1C(=O)OCC(=O)Nc1sccc1C(N)=O | i | 14% | 21% | -1% | 18µM* | 4%
